“And” between values parts separate entries of the source, which are not always exact repeats. Equal values may be shown once. The campaign covered roughly 340,000 compounds. About 2,100 (0.62%) were called active.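 Rule for the calls: active = first-screen hits whose inhibition reached a set limit at any dose in the follow-up dose series; inconclusive = inhibition above the set first-screen limit but never retested; inactive = the rest.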 The list is a sample of the results. Entries with a potency or affinity are not part of this list.
Target: Rac GTPase-activating protein 1 (Homo sapiens) (UniProt Q9H0H5)
Assay: MgcRacGAP GTPase-activating activity inhibitors, confirmation, biochemical, ADP Hunter fluorescence, primary and confirmatory (AID 624330);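 note: fluorescence reports GDP produced by GAP-driven GTP hydrolysis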
Conditions: MgcRacGAP-stimulated Rac1 GTP hydrolysis, at 30 µM, hits give high values, GST-tagged Rac1 F28L mutant substrate

Rac GTPase-activating protein 1 (Homo sapiens), sequence (Q9H0H5 whole entry, looked up): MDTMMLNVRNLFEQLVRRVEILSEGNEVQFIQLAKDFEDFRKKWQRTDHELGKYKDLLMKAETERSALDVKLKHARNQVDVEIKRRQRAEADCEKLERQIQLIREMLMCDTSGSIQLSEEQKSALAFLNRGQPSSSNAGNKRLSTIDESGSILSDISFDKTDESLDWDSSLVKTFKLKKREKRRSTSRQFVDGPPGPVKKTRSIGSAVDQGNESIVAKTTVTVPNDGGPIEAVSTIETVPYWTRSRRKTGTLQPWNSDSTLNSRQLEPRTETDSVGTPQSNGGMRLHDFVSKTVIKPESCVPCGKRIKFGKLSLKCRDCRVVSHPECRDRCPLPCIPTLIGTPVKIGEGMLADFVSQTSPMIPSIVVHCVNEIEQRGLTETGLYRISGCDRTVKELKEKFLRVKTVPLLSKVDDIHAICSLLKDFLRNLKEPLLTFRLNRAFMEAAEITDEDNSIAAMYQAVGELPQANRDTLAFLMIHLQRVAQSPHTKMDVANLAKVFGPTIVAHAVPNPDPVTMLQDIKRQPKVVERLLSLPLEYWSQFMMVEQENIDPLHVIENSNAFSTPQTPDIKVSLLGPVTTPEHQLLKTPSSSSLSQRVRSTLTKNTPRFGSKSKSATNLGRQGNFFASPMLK

inhibition, inactive:
c1ccc2c(c1)Nc1cc3ccccc3cc1O2 -1.21%
COc1ccc(/C=N/NC(=O)CCn2nnc3ccccc32)cc1 15.9%
Cc1cccc(C(C)n2nnc3ccccc32)c1O (stereo not drawn) 6.53%
COc1cccc(/C=N/NC(=O)CCn2nnc3ccccc32)c1 1.99%
CCOc1cc(/C=N\NC(=O)Cn2nnc3ccccc32)ccc1O 28.1%
COc1ccc(/C=N/NC(=O)Cn2nnc3ccccc32)cc1OC 3.04%
COc1cccc(/C=N/NC(=O)C(C)n2nnc3ccccc32)c1 (stereo not drawn) 9.47%
COc1ccc(/C=N/NC(=O)C(C)n2nnc3ccccc32)cc1OC (stereo not drawn) 8.77%
COc1ccc(C(O)c2nc3ccccc3n2C)cc1OC (stereo not drawn) 3.18%
O=C(c1ccnc(Cl)c1)N1CCCC(Nc2ccc(F)cc2)C1 (stereo not drawn) 6.71%
CCc1nnc(NC(=O)CSc2nnc(C3CC3)n2C)s1 3.03%
Cc1ccc(OC/C(O)=C(\C#N)c2nc3ccccc3s2)cc1 0.24%
CN(C1CCS(=O)(=O)C1)S(=O)(=O)c1ccc(N2CCCC2=O)cc1 (stereo not drawn) 14.4%
COc1ccc(CCNC(=O)C(=O)NCC2CCCN2S(=O)(=O)c2ccccc2)cc1OC (stereo not drawn) 1.68%
CC(NC(=O)Nc1ccc([N+](=O)[O-])cc1)C(c1cccs1)N1CCCC1 (stereo not drawn) 8.33%
COc1ccc(/C=N/NC(=O)CCn2c3ccccc3c3ccccc32)cc1O 11.7%
COc1ccc(/C=N/NC(=O)CCn2c3ccccc3c3ccccc32)cc1OC -2.76%
COc1ccc(CCc2ccc3cc(OC)ccc3n2)cc1 1.87%
O=C(O)c1ccccc1C(=O)N(Cc1ccccc1)Cc1ccccc1 4%
CC(C)[C@H](N)c1cn([C@@H](CO)C(=O)N2CCNCC2)nn1 6.71%
CCCc1c(C(=O)N/N=C/c2ccc3c(c2)OCO3)nnn1-c1nonc1N 3.5%
CC(C#N)(NC(=O)CN1CCN(S(=O)(=O)c2cccc(F)c2)CC1)C1CC1 (stereo not drawn) 23.8%
COc1ccc(CCC(=O)N2CCN(S(=O)(=O)c3ccc(OC)c([N+](=O)[O-])c3)CC2)cc1 14.3%
Cc1nc2ncnn2c(C)c1CCC(=O)NCCc1ccccc1 3.16%
Cc1ccc([N+](=O)[O-])c2c1C(N1CCCC1)C(C)(C)O2 (stereo not drawn) 5.51%
N#Cc1ccccc1NC(=O)CN1CCN(Cc2ccccc2)CC1 -4.52%
COC(=O)c1ccc(C)c(-n2c(C)cc(C=O)c2C)c1 2.91%
CCOC(=O)N1CCN(c2ccc(Cl)c(Cl)c2)CC1 -6.41%
Clc1cccc(N2CCN(CCCN3CCN(c4ccccc4)CC3)CC2)c1 7.52%
NC(=O)CN1CCN(c2cccc(Cl)c2)CC1 6.34%
COC(=O)N1CCN(c2ccc(Cl)c(Cl)c2)CC1 6.48%
COc1ccc(NC(=O)c2ccc3ccccc3n2)cc1S(=O)(=O)N1CCCCC1 3.75%
O=C(O)C(O)Cc1c[nH]c2ccccc12 (stereo not drawn) 5.43%
Cc1ccc(S(=O)(=O)Nc2ccccc2N=Cc2ccc([N+](=O)[O-])cc2[N+](=O)[O-])cc1 4.67%
CCOc1ccc2nc(NC(=O)CN3CCN(CC)CC3)sc2c1 5.24%
COc1ccc2nc(NC(=O)CN3CCN(C)CC3)sc2c1 14.5%
CCCN1CCN(CC(=O)Nc2nc3ccccc3s2)CC1 12.4%
O=C(CN1CCN(Cc2ccccc2)CC1)Nc1nc2ccccc2s1 14%
O=C(CN1CCN(c2ccccn2)CC1)Nc1nc2ccccc2s1 12.2%
CCOC(=O)N1CCN(CC(=O)Nc2nc3ccccc3s2)CC1 -4.03%
Cc1[nH]nc(N=CC2=C(O)CC(c3ccco3)CC2=O)c1-c1ccccc1 (stereo not drawn) -2.48% and -0.93%
CNC(=O)c1cc(C(=O)c2ccc(F)cc2Cl)c[nH]1 4.17%
CC1CCCCC1NC(=O)C1CC=CCC1C(=O)O (stereo not drawn) -1.3%
CCC1=C(OC(=O)N(CC)CC)N2C(=O)OC(=NCC(=O)OC)[C@]2(Cc2ccccc2)[C@H]2C1=CC[C@H]1C(=O)N(C)C(=O)[C@H]12 0.87%
S=C(NCCc1ccccc1)N1CCN(C(=S)NCCc2ccccc2)CC1 1.96%
CC1CCN(CC(=O)Nc2ccccc2C(=O)NC2CC2)CC1 3.3%
O=C(CN1CCN(c2ccc(F)cc2)CC1)Nc1ccccc1C(=O)NCCc1ccccc1 9.18%
O=C(NC(=S)N1CCN(c2ccc([N+](=O)[O-])cc2)CC1)c1ccco1 13.1%
O=C(NC(=S)N1CCN(c2ccccc2)CC1)c1ccco1 5.3%
O=C(CN1CCN(c2ccccc2)CC1)Nc1ccccc1C(=O)NCCc1ccccc1 15.8%
COc1ccc(N2CCN(C(=S)NCCc3ccccc3)CC2)cc1 5.11%
O=C(CN1CCN(S(=O)(=O)c2ccccc2)CC1)Nc1ccccc1C(=O)NC1CC1 4.29%
O=C1CN(C(=O)CNCc2ccc(Cl)cc2)c2ccccc2N1 31.7%
CCCC(C(=O)Nc1ccc(S(=O)(=O)N2CCOCC2)cc1)c1ccccc1 (stereo not drawn) 4.26%
Cc1nn(C)c(C)c1NC(=O)CN1CCC(O)(c2ccc3c(c2)OCO3)CC1 2.97%
COc1ccccc1NC(=O)c1ccc2c(c1)CCN2S(C)(=O)=O 6.1%
CC(C)NC(=S)N/N=C1\CCCc2ccccc21 3.57%
Nc1nc(NC(=O)c2ccc(F)cc2)ns1 7.21%
Nc1nc(N)c2cc(CNc3ccc(Cl)c(Cl)c3)ccc2n1 14.7%
Cc1nc2ccc(N)cc2c(=O)n1Cc1ccc(Cl)cc1 4.23%
Cc1c(C(C)C[C@H](C)O)oc(=O)c2c1Oc1c(C)c(C(C)C[C@H](C)O)oc(=O)c1C2 (stereo partly drawn) 7.75%
CN1CCN(/N=C/c2ccc(N(c3ccccc3)c3ccccc3)cc2)CC1 15.3%
CCN(CC)c1ccc(/C=N/N2CCN(c3ccccn3)CC2)cc1 13.5%
CCOc1ccc(/C=N/N2CCN(Cc3ccccc3)CC2)cc1 -1.17%
CCOc1ccccc1/C=N/N1CCN(Cc2ccccc2)CC1 -6.47%
CCN(CC)c1ccc(/C=N\N2CCN(Cc3ccc(C)cc3)CC2)cc1 20.7%
CN1CCN(/N=C/c2ccc(N(C)c3ccccc3)cc2)CC1 27.2%
C(=N\N1CCN(Cc2ccccc2)CC1)/c1ccccc1 8.38%
CCN(CC)c1ccc(C=NN2CCCCCC2)cc1 -1.67%
COc1cccc(-c2nn(C)c3sc(C(=O)NCc4ccc(C)cc4)cc23)c1 5.17%
CCOC(=O)c1[nH]c(C)c(C(=O)OCC(=O)NCc2ccc(OC)c(OC)c2)c1C 1.24%
Cn1ncc2c(NCc3ccccc3)nc(NCCCO)nc21 8.06%
CC(C)CC(NC(=O)OC(C)(C)C)c1cn([C@@H](Cc2cc3ccccc3[nH]2)C(=O)N2CCN(C(=O)OC(C)(C)C)CC2)nn1 (stereo partly drawn) 9.06%
COC(=O)c1c(C)[nH]c(C(=O)OC(C)C(=O)N2CCOCC2)c1C (stereo not drawn) 13.4%
O=C(COC(=O)CC12CC3CC(CC(C3)C1)C2)Nc1ncc(Cl)cc1Cl 3.82%
COc1ccc(C(=O)OCC(=O)N2CCN(C(=O)c3ccco3)CC2)cc1OC 0.19%
COc1ccc2c(c1)C(c1ccc(C)o1)=NNC(c1ccccc1)=N2 2.46%
CCC1=NN(C(=O)Cc2ccccc2)C(O)(c2ccncc2)C1 (stereo not drawn) 5.64%
CCN(CC)c1ccc(/C=N/N2CCN(Cc3ccccc3)CC2)c(O)c1 25.7%
CCN(Cc1ccccc1)c1ccc(/C=N/NC(=O)c2cccc(S(=O)(=O)N3CCOCC3)c2)cc1 9.77%
CCN(CC)c1ccc(/C=N/N2CCN(c3ccccc3OC)CC2)cc1 13%
CCN(CC)c1ccc(/C=N/N2CCN(Cc3ccc(C)cc3)CC2)c(O)c1 15.3%
Cc1c(N(CC(=O)O)S(=O)(=O)c2ccccc2)c(=O)n(-c2ccccc2)n1C 11.2%
O=C(c1ccc(NS(=O)(=O)c2cccc3cccnc23)cc1)N1CCCCC1 -16.1%
CCOc1ccc(NC(=O)CN(C)C(=O)c2ccc(C)c(S(=O)(=O)N3CCCCC3)c2)cc1OCC 6.08%
O=[N+]([O-])c1ccc2[nH]c(O)c(N=NC(=S)NCC3CCCO3)c2c1 (stereo not drawn) 9.66%
COc1cccc(NC(=O)C(=O)NCC2CCCN2S(=O)(=O)c2ccccc2)c1 (stereo not drawn) 3.83%
CCc1ccccc1-n1nnnc1-c1cnccc1C(F)(F)F 4.03%
O=S(=O)(Cc1c(F)cccc1Cl)c1ncn[nH]1 5.34%
CN(C)c1ccc(CNn2cnnc2SCC(=O)NC(C)(C)C)cc1 14.5%
Cc1[nH]n(-c2cccc(Cl)c2)c(=O)c1-c1ccccc1 30.6%
Cc1[nH]n(-c2ccccc2)c(=O)c1-c1ccc(Cl)cc1 8.45%
COc1ccc([N+](=O)[O-])cc1N(CC(=O)N1CCN(Cc2ccccc2)CC1)S(C)(=O)=O 6.86%
